# Assay outcomes (PubChem)
# In the library only some 2.3% were active in any assay of this set; here they are far more common.
# CHO-K1 Ca antag = M1 antagonist counterscreen hit in parental CHO-K1 cells. ATP-induced calcium, Fluo-8 fluorescence. inhibition, % at 3 µM. hit rate 0.6% among 360,000;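 active = inhibition above a per-plate cutoff, the plate's mean sample inhibition plus 3 SD, cut at about 24% in these data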;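 also: 0% = DMSO plus EC80 ATP and 100% = DMSO alone without ATP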
# CHRM1 PAM = positive allosteric modulators of human M1 muscarinic receptor | activation, % at 3 µM | P11229 | CHO-K1 hM1, Fluo-8 calcium fluorescence, ACh EC20; 0% = ACh EC20, 100% = maximal ACh | hit rate 0.088% among 360,000 | AID 588819; in the data active = activation above about 19%, passing the limit was not always enough
# Target sequence (P11229 whole entry, looked up): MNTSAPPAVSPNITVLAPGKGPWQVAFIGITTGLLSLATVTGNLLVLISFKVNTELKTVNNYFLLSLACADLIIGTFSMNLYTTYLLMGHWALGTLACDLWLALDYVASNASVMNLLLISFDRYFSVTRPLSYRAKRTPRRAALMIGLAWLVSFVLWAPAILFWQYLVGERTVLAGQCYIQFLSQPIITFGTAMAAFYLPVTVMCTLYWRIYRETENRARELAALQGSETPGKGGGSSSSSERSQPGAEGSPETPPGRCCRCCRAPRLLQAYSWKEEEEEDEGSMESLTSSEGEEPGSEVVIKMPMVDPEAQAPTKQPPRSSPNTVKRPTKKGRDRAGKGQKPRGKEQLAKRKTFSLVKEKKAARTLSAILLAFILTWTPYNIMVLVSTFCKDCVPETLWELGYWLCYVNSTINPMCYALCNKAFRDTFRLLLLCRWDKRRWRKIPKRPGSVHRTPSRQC
# M1 ag parental = counter-screen for M1 agonists: effect in parental CHO-K1 cells; hit rate 0.48% among 360,000; activation, % at 3 µM; Fluo-8 calcium fluorescence; scaled to maximal ATP response, vehicle zero; in the data active = activation above about 15%;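 also: untransfected CHO-K1 host cells lacking M1 receptor as counterscreen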
# M1 antag = human CHRM1 antagonism | P11229 | CHO-K1 hM1, Fluo-8 calcium fluorescence, ACh EC80 antagonist | inhibition, % at 3 µM | hit rate 1.3% among 360,000;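 active = percent inhibition above its own plate's cutoff, namely the mean of that plate's compound wells plus 3 SD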;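 also: peak over basal fluorescence ratio during 140 s after agonist addition; 0% = ACh EC80 plus DMSO and 100% = DMSO alone without agonist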
# CHRM1 agonist = human M1 muscarinic receptor agonism; activation, % at 3 µM; hit rate 0.33% among 360,000; CHO-K1 hM1, Fluo-8 calcium fluorescence, agonist mode; 0% DMSO, 100% acetylcholine EC100; P11229;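 active = activation above the run's mean compound activation plus 3 SD, cut at about 16% in these data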;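 also: peak over basal fluorescence ratio within a 140 s kinetic read after compound addition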
# CHO-K1 Ca PAM = counter-screen for M1 PAMs: effect in parental CHO-K1 cells; ATP EC20, Fluo-8 calcium fluorescence; 0% at ATP EC20, 100% at ATP max; activation, % at 3 µM; hit rate 0.02% among 360,000;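 active = activation above the run cutoff, the mean activation of all test compounds plus 3 SD, cut at about 40% in these data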;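 also: peak over basal fluorescence ratio in a 140 s read after ATP addition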
# Active calls of the source: *; nt = no result given.
SMILES,CHO-K1 Ca antag,CHRM1 PAM,M1 ag parental,M1 antag,CHRM1 agonist,CHO-K1 Ca PAM
CCC(=O)c1ccc(OCC(=O)Nc2cccc(S(=O)(=O)N3CCCCCC3)c2)cc1,36*,-18,18*,47*,1,-15
COCC(C)NC(=O)CSc1nc2ccccc2c(=O)n1CCc1ccc(S(N)(=O)=O)cc1 (stereo unspecified),7,-11,6,30*,-1,-20
Cc1c(N=C(N)/N=C(\N)Nc2ccccc2)c(=O)n(-c2ccccc2)n1C,-2,-27,0,67*,-12,-7
COc1ccc(C(=O)C2CCCN(S(=O)(=O)C(C)C)C2)c(C)c1 (stereo unspecified),-5,10,2,-8,-1,16
CCn1c(COc2ccc(C)cc2)nnc1SCc1ccc(C#N)cc1,-26,1,0,-2,-8,8
Cc1ccccc1NC(=O)Nc1nc(C(N)C2CCCCC2)cs1 (stereo unspecified),-2,12,3,-7,7,15
CCOC(=O)C1CCCN(Cc2cn[nH]c2-c2ccc(F)cc2F)C1 (stereo unspecified),4,4,18*,-1,8,8
O=C(c1ccc(Br)o1)N1CCN(c2ccc(F)cc2)CC1,-1,0,0,-4,-4,0
CSc1cccc(NC(N)=O)c1,1,4,0,-6,-3,3
Cc1c(CCOC(=O)C23CC4(C)CC(C)(CC(C)(C4)C2)C3)sc[n+]1CC(=O)c1ccccc1,8,-24,0,32*,-9,-4
Cc1ccc(Nc2nc(NCc3ccccc3)nc3ccsc23)c(C)c1,18,-24,2,55*,16,-11
CCN1/C(=C/C(C)=O)Sc2ccc(OC)cc21,-18,6,0,-1,-3,8
CN(C(=O)COC(=O)CN1C(=O)c2cccc([N+](=O)[O-])c2C1=O)c1ccccc1,-20,28*,0,-20,1,12
COc1ccc(NS(=O)(=O)c2cccc(C(=O)NCC(c3ccc(OC)cc3)N3CCCC3)c2)cc1 (stereo unspecified),9,2,5,-4,-5,-2
C[C@H](CO)N1C[C@H](C)[C@@H](CN(C)Cc2ccc(Oc3ccccc3)cc2)Oc2c(NC(=O)c3ccncc3)cccc2C1=O,-32,0,1,-4,-9,46*
CC(NC(=O)COC(=O)Cc1ccsc1)c1ccccc1 (stereo unspecified),2,11,18*,-10,-5,16
Cc1nc2ccc(Nc3ccncc3)cc2s1,-11,5,1,-9,-6,19
O=c1oc2ccccc2c(Nc2ccc(F)cc2)c1[N+](=O)[O-],-9,10,19*,-17,0,15
O=C(Nc1ccc(Cl)c(Cl)c1)O/N=C/c1ccncc1,28*,-7,12,17,2,1
CC(C)(C)NC(=O)NC(=O)COC(=O)c1ccc(OC(F)F)cc1,28*,-1,0,4,-7,-11
O=C(O)c1ccc2nc(-c3ccccc3)sc2c1,29*,-7,0,8,-1,-17
CCc1cc2c3c([nH]c2cc1S(=O)(=O)NCCCOC)CC(C)(C)CC3=O,-17,5,1,-19,-4,9
CCNC(=S)NNC(=S)NCc1ccccc1,-11,-4,0,2,-2,5
Clc1cccc(-c2cccc3nccn23)c1Cl,-6,-2,2,-7,-6,5
COc1cccc(Nc2nc(C(N)Cc3ccccc3)cs2)n1 (stereo unspecified),-4,7,8,-9,11,17
SMILES,CHO-K1 Ca antag,CHRM1 PAM,M1 ag parental,M1 antag,CHRM1 agonist,CHO-K1 Ca PAM
CN(C)C(=O)c1cccc(-c2cnc3c(NC=O)cc(-c4ccccc4F)cn23)c1,6,-3,3,1,-4,-10
OCCN(Cc1cccnc1)Cc1ccccn1,-17,-29,0,59*,-8,20
O=C(Nc1ccnn1C1CCN(CCCC2CCCC2)CC1)c1ccccc1Cl,-4,-17,5,40*,-4,-2
O=c1[nH]c(=O)n(Cc2ccco2)c2c1C(C(F)(F)F)(C(F)(F)F)N=C(Cc1ccccc1)N2,11,-5,7,11,1,14
CCOc1ccc(C(C)=O)cc1COc1ccc(C)nc1[N+](=O)[O-],-6,3,1,-6,-8,-3
CCC(CC)C(=O)OCC(=O)C1(O)CCC2C3CCC4=CC(=O)CCC4(C)C3C(O)CC21C (stereo unspecified),-2,-29,3,68*,0,-14
Cc1nc(SCc2ccc(Cl)cc2)ncc1C(=O)O,17,-5,21*,2,-1,1
CS(=O)(=O)N1CCC(C(=O)N2CCN(c3ccccc3F)CC2)CC1,-1,11,17*,-7,-7,19
CSc1nc2ccccc2n1Cc1c(Cl)cccc1Cl,12,-20,0,21,-6,-7
Cc1cc(C(=O)COc2ccc(C#N)cc2)c(C)n1-c1ccc2c(c1)OCO2,32*,-10,0,3,-9,-6
COc1ccc(Cl)cc1NC(=O)C1CCCN(S(C)(=O)=O)C1 (stereo unspecified),-6,5,0,-10,-7,15
COc1cccc(NC(=O)Nc2cccs2)c1,3,1,4,-3,1,6
COc1ccccc1C(CNc1ncnc2sc(C)c(C)c12)N(C)C (stereo unspecified),-10,-34,3,92*,-11,3
COc1ccc(NC(=O)C(Cl)=C(Cl)Cl)cn1,-9,8,0,-2,-7,18
C=CCOC(=O)C1=C(C)OC(N)=C(C#N)C1c1ccccc1F (stereo unspecified),-10,5,-1,-5,-5,-7
CCN(CC)C(=O)c1ncn2c1C(=O)N(C)CC2,27*,-3,0,7,-4,-8
CN(C)CCCN=C(NO)c1ccc(Cl)cc1Cl,15,-6,0,8,50*,-26
O=C(NC(=S)Nc1ccc(F)c(Cl)c1)C1CC1,-11,7,0,-20,-5,21
